An excerpt weighted towards active compounds, which were near 3.2% of everything screened.
HDAC3 inh – HDAC3 deacetylase inhibitors, primary screen, biochemical, fluorescence, cell-free homogeneous | hit rate 0.15% among 320,000 | inhibition, % at 8.3 µM | recombinant HDAC3, fluorogenic peptide/trypsin coupled | AID 2718, 2010; in the data active = inhibition above about 26%, passing the limit was not always enough
PHOSPHO1 inh – PubChem AID 1565; inhibition, % at 13.3 µM; hit rate 1.1% among 290,000; recombinant PHOSPHO1, absorbance phosphatase assay; Phosphoethanolamine/phosphocholine phosphatase (Homo sapiens), Q8TCT1; in the data active = inhibition above about 60%
ANO1 activ – TMEM16A chloride channel activators or potentiators, primary screen, cell-based, HTS | Anoctamin-1 (Mus musculus), Q8BHY3 | HEK293 TMEM16A/YFP-H148Q/I152L, iodide quench fluorescence; hits give low values | B-score at 10 µM | hit rate 0.3% among 340,000 | AID 623877, 2012;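 active = fluorescence-ratio B-score plate-corrected deviation score at least 3 library SD below zero, with starting fluorescence score within 5 deviations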;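 note: channel opened by trigger with iodide after compound preincubation; score built on the fluorescence ratio of max minus min over baseline; more negative score means more quench and so TMEM16A activation or potentiation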
Target sequence (Q8BHY3 whole entry, looked up): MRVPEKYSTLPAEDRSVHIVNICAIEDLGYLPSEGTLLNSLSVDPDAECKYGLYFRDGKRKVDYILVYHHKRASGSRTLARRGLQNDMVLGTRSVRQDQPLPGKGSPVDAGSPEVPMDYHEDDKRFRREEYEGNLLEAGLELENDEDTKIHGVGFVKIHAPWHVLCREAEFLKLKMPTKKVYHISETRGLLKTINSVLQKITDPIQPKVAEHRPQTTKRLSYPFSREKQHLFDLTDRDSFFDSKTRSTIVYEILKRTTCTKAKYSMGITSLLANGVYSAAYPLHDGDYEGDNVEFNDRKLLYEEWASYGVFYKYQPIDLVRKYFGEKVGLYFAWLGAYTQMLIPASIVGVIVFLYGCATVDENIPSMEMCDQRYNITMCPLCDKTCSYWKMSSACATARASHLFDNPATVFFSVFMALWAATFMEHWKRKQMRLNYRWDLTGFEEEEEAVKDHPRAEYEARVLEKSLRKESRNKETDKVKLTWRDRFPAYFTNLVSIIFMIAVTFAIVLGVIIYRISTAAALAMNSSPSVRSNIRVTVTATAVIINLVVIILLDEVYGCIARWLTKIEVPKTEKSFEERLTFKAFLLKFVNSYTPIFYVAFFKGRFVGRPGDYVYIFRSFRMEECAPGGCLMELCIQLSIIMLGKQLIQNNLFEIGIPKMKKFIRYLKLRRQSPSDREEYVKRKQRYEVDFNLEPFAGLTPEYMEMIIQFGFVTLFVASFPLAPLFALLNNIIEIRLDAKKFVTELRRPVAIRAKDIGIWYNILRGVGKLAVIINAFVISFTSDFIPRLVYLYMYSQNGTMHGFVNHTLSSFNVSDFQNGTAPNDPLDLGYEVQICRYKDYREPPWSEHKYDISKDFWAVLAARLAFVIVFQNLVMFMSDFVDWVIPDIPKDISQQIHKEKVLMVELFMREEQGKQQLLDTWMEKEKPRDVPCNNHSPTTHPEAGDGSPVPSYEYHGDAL
ANO1 block – TMEM16A chloride channel inhibitors, primary screen, cell-based, HTS; AID 588511, 2011; hit rate 1.2% among 310,000; normalized B-score (activity score, 25-100; higher = stronger inhibition) at 10 µM; Anoctamin-1 (Mus musculus), Q8BHY3; HEK293 TMEM16A/YFP iodide influx fluorescence, ionomycin;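 active = ratio plate-corrected score three or more library SD toward inhibition, starting fluorescence score within five deviations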;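 note: score derived from kinetic fluorescence span divided by baseline fluorescence per well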
CHT block – inhibitors of human choline transporter CHT | High affinity choline transporter 1 (Homo sapiens), Q9GZV3 | CHT-expressing cells, membrane potential dye, choline response; hits give low values | B-score at 10 µM | hit rate 0.86% among 310,000 | AID 488975, 2010;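 active = B-score over 3 SD under the library average, and starting fluorescence ratio not unusually high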;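 note: choline stimulus applied at its EC90 after an EC20 pre-addition; B-score computed on integrated fluorescence ratio after choline addition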
CHT PAM – CHT positive allosteric modulators, primary screen, cell-based, membrane potential dye, choline EC20. CHT-expressing cells; hits give high values; LV-AA mutant CHT in HEK293 cells. hit rate 0.49% among 310,000. B-score at 10 µM;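 active = initial fluorescence not abnormally high and integrated response B-score, plate-corrected, over 3 SD above library mean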
An asterisk follows results filed as active; i = inactive; / = no result given.

SMILES	HDAC3 inh	PHOSPHO1 inh	ANO1 activ	ANO1 block	CHT block	CHT PAM
CCC(=O)NC(=S)NNC(=O)c1ccc(OC)cc1	6	-11	i	i	i	i
CCOC(=O)c1c(C)[nH]c(C(=O)CN2CCOCC2)c1C	5	1	i	i	i	i
C[C@@H]1C(NC(=O)c2ccccc2)CC2CC1C2(C)C (stereo partly drawn)	3	19	i	i	-5*	i
CC1CCN(Cc2c(C(=O)N/N=C/c3ccc(C(C)C)cc3)nnn2-c2nonc2N)CC1	1	12	i	i	i	6.4*
O=S1(=O)C=C(SCc2ccccc2)Nc2ccccc21	0	50	i	i	i	i
CC1(C)CC(=O)C(C=Nc2ccc(C(=O)c3ccccc3)cc2N=CC2=C(O)CC(C)(C)CC2=O)=C(O)C1	18	17	i	i	i	i
C[C@H](NC(=O)[C@@H]1Cc2ccccc2CN1)C(=O)Nc1ccc2c(c1)OCO2	7	33	i	i	i	i
COc1ccc(CCNC(=O)CCc2nnc(Cc3ccc4c(c3)OCO4)o2)cc1	-2	23	i	i	i	i
CCc1cc(-c2n[nH]c(=S)n2Cc2ccccc2)cs1	3	92*	i	i	i	i
CNC[C@H](Cc1ccccc1)NC[C@@H](Cc1cccc2ccccc12)NCCc1ccc(C)cc1	-3	10	i	100*	i	i
COc1ccc(/C=C\C(=O)O[C@@H]2C(O)C(O[C@@H]3OC(C)[C@H](O[C@@H]4OCC(O[C@H]5O[C@H](CO)[C@@H](O)C(O)C5O)C(O)C4O)C(O)C3O)[C@H](OC(=O)[C@]34CCC(C)(C)C[C@@H]3C3=CCC5[C@@]6(C)CC(O)C(O[C@@H]7OC(CO)C(O)[C@H](O)[C@H]7O)[C@@](C)(C(=O)O)C6CC[C@@]5(C)[C@]3(CO)CC4)O[C@H]2C)cc1 (stereo partly drawn)	16	/	-32*	/	/	/
COc1cc(-c2nn3c(Cc4ccccc4)nnc3s2)cc(OC)c1OC	2	77*	i	i	i	i
CCC1S/C(=C(\C#N)C(=O)NCc2ccco2)N(c2ccc(F)cc2)C1=O (stereo not drawn)	6	76*	i	i	i	i
C(=Cc1c[nH]c2ccccc12)c1nccc2ccccc12	/	/	i	/	/	/
Cc1ccc(NC(=O)COC(=O)c2ccc(F)cc2Cl)c(Br)c1	12	-2	i	i	i	i
CCc1nc(SCc2nc3ccccc3[nH]2)c2oc3ccccc3c2n1	4	41	i	25*	i	i
Nn1c(-c2ccco2)n[nH]c1=S	1	86*	i	i	i	i
CC(=O)Nc1ncc(Cc2cc(Cl)ccc2Cl)s1	3	49	i	i	i	i
O=C(CSc1nnc(-c2ccncc2)o1)N1CCCCCC1	/	68*	i	/	/	/
Nc1cccc(-c2nnc3n2CCCCC3)c1	-4	15	i	i	i	i
Cc1ccc(S(=O)(=O)c2nc(-c3ccco3)oc2SCC(N)=O)cc1	3	27	i	i	i	i
Cc1cccc(N2CCN(C(=O)CCS(=O)(=O)c3ccc4c(c3)oc(=O)n4C)CC2)c1C	-9	38	i	i	i	i
Cc1ccc(S(=O)(=O)n2ccc(OC(=O)c3cccs3)n2)cc1	90*	26	i	i	i	i
COC(=O)c1c(C)oc2ccc(N(C(=O)c3ccncc3)S(=O)(=O)c3ccc(C)cc3)cc12	5	8	i	100*	i	i
COc1ccc(C(CNC(=O)c2ccco2)N2CCCCC2)cc1 (stereo not drawn)	1	36	i	i	i	i
SMILES	HDAC3 inh	PHOSPHO1 inh	ANO1 activ	ANO1 block	CHT block	CHT PAM
C=CCn1c(SCC(=O)Nc2ccc(OC)cc2)nc2c([nH]c3ccccc32)c1=O	-5	19	i	i	i	i
O=C(CN1CC[n+]2c(-c3cccs3)csc21)c1ccc(-c2ccccc2)cc1	6	-1	i	i	i	i
O=C(N/N=C/c1cc(Cl)c(O)c(Cl)c1)c1cc2c(ccc3ccccc32)o1	-1	33	i	100*	i	i
CCCc1[nH]n(-c2ccc([N+](=O)[O-])cc2)c(=O)c1C=NCCN1CCNCC1	-1	21	/	i	i	6.8*
CC1(C)CC(=O)C=C(c2cccnc2)C1	-4	/	i	i	i	i
Cc1nc2ncnn2c(C)c1CCC(=O)NCCc1ccccc1	-1	3	i	i	i	i
COc1ccccc1OCC(O)Cn1c(=N)n(CCN2CCCCC2)c2ccccc21 (stereo not drawn)	0	6	i	i	i	i
CC(CC(=O)Nc1ccc(Cl)c([N+](=O)[O-])c1)c1ccccc1 (stereo not drawn)	0	8	i	100*	i	i
CCCc1cc(-c2n[nH]c(=S)n2C(C)c2ccccc2)cs1 (stereo not drawn)	5	83*	i	i	i	i
c1ccc(Cc2nn3c(COc4ccccc4)nnc3s2)cc1	1	66*	i	i	i	i
CC(C)CC(c1nnnn1C(C)C)N1CCN(C(=O)c2ccco2)CC1 (stereo not drawn)	0	/	i	i	i	i
CCOc1ccc(S(=O)(=O)NC(C)(C)C)cc1-c1nc2c(C(C)(C)C)nn(C)c2c(=O)[nH]1	3	8	-14*	i	i	i
CC(=O)c1cccc(CN2CCN(Cc3ccc(F)cc3)C(CCO)C2)c1 (stereo not drawn)	-7	60*	i	i	i	i
CCCN(CCC)C(=O)Cn1c(=O)c2ccccc2n2c(=S)sc(-c3ccccc3C)c12	6	6	-7.6*	i	i	i
COc1cc(NC(=O)[C@H]2CCCN2S(=O)(=O)c2cccc3cccnc23)cc(OC)c1OC	-9	/	i	i	i	i
Cc1nc(SC(C)C(=O)NC2CCCC2)c2ccccc2n1 (stereo not drawn)	4	/	-31*	/	/	/
CCC1(C(=O)OC)NC(c2ccco2)C2C(=O)N(c3ccccc3)C(=O)C21 (stereo not drawn)	2	-16	-4.8*	i	i	i
CC(CCc1ccccc1)NC(=O)COC(=O)c1cc(NS(=O)(=O)c2ccc(Cl)c([N+](=O)[O-])c2)ccc1O (stereo not drawn)	3	-9	i	100*	i	i
CC(=NCc1ccncc1)C1=C(O)c2ccccc2C1=O	/	64*	/	/	/	/
CN(C)S(=O)(=O)c1ccc(NC(=O)C2COc3ccccc3O2)cc1 (stereo not drawn)	-15	-7	i	i	i	i
NC(=O)Nc1ccc(C(=O)OCC(=O)Nc2cccc(S(=O)(=O)NC3=NCCCCC3)c2)cc1	-7	4	i	i	i	i
Cc1ccc(S(=O)(=O)NN2C(=O)/C(=C\c3ccc(Cl)cc3)SC2=S)cc1	-1	19	i	i	i	i
Cn1nc(N2CCN(S(=O)(=O)c3ccccc3)CC2)c(=O)n(C)c1=O	-3	/	-29*	/	/	/
